Data on 30 compounds can be found in PubChem BioAssay (Tox21).

Inconclusive results are not listed. Calls of active or inactive are those of the source. Calls follow the shape of the dose curve; as a rule, active = well fitted curve in the direction sought with a large enough effect in the repeat runs; inconclusive = weak or mixed curves; inactive = no such curve, though single readings can be large; an effect the other way counts as inactive or inconclusive.

For assay [1], the target named is Cytochrome P450 2D6 (Homo sapiens) (UniProt P10635). Kind of assay: Cytochrome P450 Family 2 Subfamily D Member 6 (CYP2D6) small molecule antagonists: luciferase reporter qHTS assay (AID 1671196). Also: nearly all actives have a fitted effect of over 50% in size. Also: potency is read from the fitted curve at half-maximal effect. Summed up: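 Chemicals tested for interference with CYP2D6 activity; proluciferin substrate, NADPH regeneration, 1 h at room temperature, luminescent detection.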
On the technique in general: Reporter assays use an easily measured gene product as a stand-in for the process of interest.

Assay [2] concerns the target Cytochrome P450 2C9 (Homo sapiens) (UniProt P11712). In words: Cytochrome P450 Family 2 Subfamily C Member 9 (CYP2C9) small molecule antagonists: luciferase reporter qHTS assay (AID 1671198). Also: nearly all actives have a fitted effect of over 50% in size. Also: potency is read from the fitted curve at half-maximal effect. The method in brief: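 CYP2C9 activity was measured with a P450-Glo proluciferin substrate. Enzyme–substrate mix was held with compound for 10 min at room temperature, then NADPH regeneration solution was added for 1 h at 37C. Luciferin product was read as luminescence.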

Assay [3] deals with Voltage-gated inwardly rectifying potassium channel KCNH2 (Homo sapiens) (UniProt Q12809). Kind of assay: Human Ether-a-go-go-Related Gene (hERG) channel small molecule antagonists: fluorescence cell-based qHTS assay (AID 1671200).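 Also: hERG-expressing U2OS cells given a thallium stimulus after FluxOR II dye loading; series mostly up to about 77 µM; nearly all actives have a fitted effect of over 50% in size.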 Summed up: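 Channel function was assessed by thallium flux. Cells seeded the previous day and kept at 37 C took up FluxOR II dye over 1 h in the dark at room temperature, then sat another 10 min before stimulation.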

Assay [4] has as its target Cytochrome P450 3A4 (Homo sapiens) (UniProt P08684). In words: Cytochrome P450 Family 3 Subfamily A Member 4 (CYP3A4) small molecule antagonists: luciferase reporter qHTS assay (AID 1671201). Also: series mostly up to about 120 µM; nearly all actives have a fitted effect of over 50% in size. Summed up:
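Compounds in DMSO were pin-transferred onto CYP3A4 enzyme-substrate mix and held 10 min at room temperature. NADPH regenerating solution started the reaction for 1 h; luciferin detection reagent stopped it, and luminescence was read after 20 min.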

The target of assay [5] is Cytochrome P450 1A2 (Homo sapiens) (UniProt P05177). In words: Cytochrome P450 Family 1 Subfamily A Member 2 (CYP1A2) small molecule antagonists: luciferase reporter qHTS assay (AID 1671199). Also: nearly all actives have a fitted effect of over 50% in size. Also: potency is read from the fitted curve at half-maximal effect. Summed up: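 Read-out is luminescence from luciferin detection reagent (20 min) proportional to CYP1A2 activity; compounds in DMSO preincubated 10 min with enzyme and proluciferin substrate, then NADPH regeneration solution, 1 h, room temperature.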

Assay [6] addresses Cytochrome P450 2C19 (Homo sapiens) (UniProt P33261). In words: Cytochrome P450 Family 2 Subfamily C Member 19 (CYP2C19) small molecule antagonists: luciferase reporter qHTS assay (AID 1671197). Also: series mostly up to about 120 µM; nearly all actives have a fitted effect of over 65% in size. The method in brief:
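Light output is proportional to CYP2C19 activity: proluciferin substrate is converted to luciferin, then detected by a luciferin detection reagent that also stops the 1 h, 37C NADPH-driven reaction. Ketoconazole serves as positive control.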

Chain of Cytochrome P450 1A2 (Homo sapiens) (P05177 whole entry, looked up): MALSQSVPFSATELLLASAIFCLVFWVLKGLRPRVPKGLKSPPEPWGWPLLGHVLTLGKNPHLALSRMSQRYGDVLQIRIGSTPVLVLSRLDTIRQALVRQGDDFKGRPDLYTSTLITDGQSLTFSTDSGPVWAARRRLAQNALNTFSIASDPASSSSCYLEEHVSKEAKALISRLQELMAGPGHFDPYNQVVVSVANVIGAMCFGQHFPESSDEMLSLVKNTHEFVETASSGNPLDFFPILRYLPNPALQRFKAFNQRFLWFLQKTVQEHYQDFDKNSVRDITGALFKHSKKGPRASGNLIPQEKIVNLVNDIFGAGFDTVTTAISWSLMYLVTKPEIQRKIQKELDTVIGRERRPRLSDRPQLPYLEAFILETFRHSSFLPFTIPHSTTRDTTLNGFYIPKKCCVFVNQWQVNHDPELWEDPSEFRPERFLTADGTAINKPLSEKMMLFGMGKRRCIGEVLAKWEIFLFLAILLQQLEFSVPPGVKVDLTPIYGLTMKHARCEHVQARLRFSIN
Chain of Cytochrome P450 2D6 (Homo sapiens) (P10635 whole entry, looked up): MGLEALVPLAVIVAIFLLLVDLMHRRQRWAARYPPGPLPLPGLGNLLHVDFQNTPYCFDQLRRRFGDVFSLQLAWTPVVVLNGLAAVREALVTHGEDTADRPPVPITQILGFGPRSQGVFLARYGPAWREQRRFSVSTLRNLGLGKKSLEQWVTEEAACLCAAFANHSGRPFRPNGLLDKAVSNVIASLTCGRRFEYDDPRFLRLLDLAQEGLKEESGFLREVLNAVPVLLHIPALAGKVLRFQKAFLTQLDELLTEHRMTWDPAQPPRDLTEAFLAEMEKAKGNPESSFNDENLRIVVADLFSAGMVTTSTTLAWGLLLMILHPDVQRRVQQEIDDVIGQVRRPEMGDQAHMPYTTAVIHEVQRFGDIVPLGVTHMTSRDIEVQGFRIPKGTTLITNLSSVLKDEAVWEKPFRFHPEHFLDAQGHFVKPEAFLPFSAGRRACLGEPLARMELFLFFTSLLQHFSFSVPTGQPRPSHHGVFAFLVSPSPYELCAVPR
Chain of Voltage-gated inwardly rectifying potassium channel KCNH2 (Homo sapiens) (Q12809 whole entry, looked up): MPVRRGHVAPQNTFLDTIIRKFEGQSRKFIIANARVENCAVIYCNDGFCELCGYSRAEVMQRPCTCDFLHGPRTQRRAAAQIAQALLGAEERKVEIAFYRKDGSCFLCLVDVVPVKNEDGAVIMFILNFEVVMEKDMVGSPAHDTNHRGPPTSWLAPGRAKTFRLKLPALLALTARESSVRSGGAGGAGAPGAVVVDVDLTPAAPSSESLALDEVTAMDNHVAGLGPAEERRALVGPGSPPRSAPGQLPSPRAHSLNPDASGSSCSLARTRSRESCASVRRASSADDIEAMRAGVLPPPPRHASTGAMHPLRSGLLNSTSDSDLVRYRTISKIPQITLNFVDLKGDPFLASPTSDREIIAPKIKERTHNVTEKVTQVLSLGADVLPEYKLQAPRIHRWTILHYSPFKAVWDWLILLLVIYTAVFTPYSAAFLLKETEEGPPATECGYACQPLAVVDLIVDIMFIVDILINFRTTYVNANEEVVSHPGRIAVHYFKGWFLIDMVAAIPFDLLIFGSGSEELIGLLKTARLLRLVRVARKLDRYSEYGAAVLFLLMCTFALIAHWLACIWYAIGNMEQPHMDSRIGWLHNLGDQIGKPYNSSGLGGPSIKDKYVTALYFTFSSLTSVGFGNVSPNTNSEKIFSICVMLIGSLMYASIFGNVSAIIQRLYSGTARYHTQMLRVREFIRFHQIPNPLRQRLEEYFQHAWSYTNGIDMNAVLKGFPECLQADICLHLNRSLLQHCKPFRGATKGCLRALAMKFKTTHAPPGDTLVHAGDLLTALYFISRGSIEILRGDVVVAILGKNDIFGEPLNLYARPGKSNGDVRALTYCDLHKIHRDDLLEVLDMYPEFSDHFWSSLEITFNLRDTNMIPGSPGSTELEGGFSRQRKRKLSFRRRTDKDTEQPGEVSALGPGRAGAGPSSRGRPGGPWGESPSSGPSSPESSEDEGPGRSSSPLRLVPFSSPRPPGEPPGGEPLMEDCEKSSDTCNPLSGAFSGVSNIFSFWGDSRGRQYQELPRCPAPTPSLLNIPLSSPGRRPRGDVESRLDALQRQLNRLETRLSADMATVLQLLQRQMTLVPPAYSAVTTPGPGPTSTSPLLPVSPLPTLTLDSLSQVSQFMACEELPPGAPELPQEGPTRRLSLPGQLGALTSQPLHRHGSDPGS
Chain of Cytochrome P450 2C9 (Homo sapiens) (P11712 whole entry, looked up): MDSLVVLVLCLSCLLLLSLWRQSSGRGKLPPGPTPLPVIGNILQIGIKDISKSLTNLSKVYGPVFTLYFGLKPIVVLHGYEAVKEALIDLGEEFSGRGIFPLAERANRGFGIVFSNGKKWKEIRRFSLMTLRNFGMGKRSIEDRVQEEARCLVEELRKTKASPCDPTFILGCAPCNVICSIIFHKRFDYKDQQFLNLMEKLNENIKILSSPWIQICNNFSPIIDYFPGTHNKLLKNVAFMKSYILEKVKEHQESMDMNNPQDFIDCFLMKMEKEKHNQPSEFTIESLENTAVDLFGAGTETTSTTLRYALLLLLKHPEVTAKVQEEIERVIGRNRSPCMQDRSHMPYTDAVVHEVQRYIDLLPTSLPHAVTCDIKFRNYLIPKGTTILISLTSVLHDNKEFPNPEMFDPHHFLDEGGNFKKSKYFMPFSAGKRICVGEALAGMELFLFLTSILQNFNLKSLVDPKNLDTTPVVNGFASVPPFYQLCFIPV
Chain of Cytochrome P450 3A4 (Homo sapiens) (P08684 whole entry, looked up): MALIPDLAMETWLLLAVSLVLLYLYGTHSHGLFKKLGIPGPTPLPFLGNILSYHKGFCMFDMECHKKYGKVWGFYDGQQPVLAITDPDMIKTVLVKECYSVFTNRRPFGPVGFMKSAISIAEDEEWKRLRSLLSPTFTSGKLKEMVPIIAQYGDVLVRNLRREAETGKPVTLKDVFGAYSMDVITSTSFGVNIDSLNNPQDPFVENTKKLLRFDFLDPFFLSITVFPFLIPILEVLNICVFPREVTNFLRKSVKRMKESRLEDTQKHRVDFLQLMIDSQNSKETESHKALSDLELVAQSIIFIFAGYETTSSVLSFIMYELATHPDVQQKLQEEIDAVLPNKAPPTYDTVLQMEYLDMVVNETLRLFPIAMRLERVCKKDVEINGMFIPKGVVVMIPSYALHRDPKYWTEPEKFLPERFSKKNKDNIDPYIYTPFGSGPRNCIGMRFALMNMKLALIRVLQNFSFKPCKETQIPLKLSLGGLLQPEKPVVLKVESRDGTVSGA
Chain of Cytochrome P450 2C19 (Homo sapiens) (P33261 whole entry, looked up): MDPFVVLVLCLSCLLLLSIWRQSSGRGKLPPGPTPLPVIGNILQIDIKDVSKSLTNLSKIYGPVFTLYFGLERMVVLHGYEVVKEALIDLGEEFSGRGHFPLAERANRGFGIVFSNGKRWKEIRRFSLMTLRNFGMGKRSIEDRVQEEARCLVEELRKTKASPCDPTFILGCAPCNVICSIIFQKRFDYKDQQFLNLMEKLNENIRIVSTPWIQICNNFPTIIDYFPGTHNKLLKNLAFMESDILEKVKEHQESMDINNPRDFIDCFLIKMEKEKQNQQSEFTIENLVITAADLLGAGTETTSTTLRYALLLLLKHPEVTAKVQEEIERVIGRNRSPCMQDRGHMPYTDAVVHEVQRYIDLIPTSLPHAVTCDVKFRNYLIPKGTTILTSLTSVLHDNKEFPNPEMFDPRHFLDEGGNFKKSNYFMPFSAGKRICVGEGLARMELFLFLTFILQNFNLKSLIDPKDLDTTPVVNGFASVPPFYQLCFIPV

Turning to `CC(C)(C)NCC(O)COc1cccc2c1CCC(=O)N2` (centres undefined), the Potency entry in assay [1], in assay [2], in assay [3] and in assay [4] was “inactive” in each case.

For the compound `CC(=O)Oc1ccc(C(C)=O)cc1`, the Potency result in assay [1], in assay [2], in assay [3] and in assay [4] was “inactive” each time. For the same compound, the Potency in assay [5] is 33 µM (active).

On to `COc1cc(NS(=O)(=O)c2ccc(N)cc2)ncn1`, for which the Potency entry in assay [1], in assay [6], in assay [3] and in assay [4] was “inactive” throughout.

For `CCCc1ccc(O)c(OC)c1`, the Potency result in assay [1], in assay [2], in assay [3] and in assay [4] was “inactive” throughout.

Take `CCCCCC(CC)OC(=O)CCCOc1ccc(Cl)cc1Cl` (centres undefined): the Potency entry in assay [1], in assay [3] and in assay [4] was “inactive” throughout. The Potency in assay [2] was 28.2 µM (active); in assay [5] it was 35.5 µM (active).

Consider `Cc1ccc(OC(=O)CC(C)C)cc1`, for which the Potency entry in assay [1], in assay [2], in assay [3] and in assay [4] was “inactive” throughout.

As to `CCNC(=O)C(C)OC(=O)Nc1ccccc1` (centres undefined), the Potency entry in assay [1], in assay [3] and in assay [4] was “inactive” in each case. Moreover, the Potency in assay [2] and in assay [5] was 35.6 µM (active) in each case.

Take `COC(=O)c1ccccc1Cl`: the Potency entry in assay [1], in assay [2], in assay [3] and in assay [4] was “inactive” throughout.

On to `C/C(Cl)=C/CCl`, for which the Potency result in assay [1], in assay [2] and in assay [5] was “inactive” in each case.

In the case of `O=C[C@@H](O)[C@H](O)[C@H](O)CO`, the Potency entry in assay [1], in assay [2] and in assay [5] was “inactive” in each case.

`C=CCN(CC=C)CC=C`: the Potency result in assay [1], in assay [6], in assay [3] and in assay [4] was “inactive” throughout.

Turning to `CCN1CCN(C(=O)N[C@@H](C(=O)N[C@@H]2C(=O)N3[C@@H]2SC(C)(C)[C@H]3C(=O)O)c2ccccc2)C(=O)C1=O`, the Potency entry in assay [1], in assay [2], in assay [5] and in assay [4] was “inactive” each time.

As for `CCC(=O)OCCOc1ccccc1`, the Potency entry in assay [1] and in assay [2] was “inactive” in each case.

For `COC(=O)c1ccc(NC(C)=O)cc1OC`, the Potency entry in assay [1], in assay [2], in assay [3] and in assay [4] was “inactive” in each case. Besides, in assay [5], the Potency was 11.5 µM (active).

As for `C[Si](C)(C)O[Si](O)(O)O`, the Potency entry in assay [1], in assay [2], in assay [3] and in assay [4] was “inactive” in each case.

As for `NNC(=O)OCc1ccccc1`, the Potency result in assay [1], in assay [3] and in assay [4] was “inactive” each time. Besides, the Potency in assay [2] was 56.4 µM (active).

For the compound `Cc1ccc(Br)cc1`, the Potency entry in assay [1], in assay [2], in assay [5] and in assay [4] was “inactive” each time.

For the compound `COC(=O)c1cc(Cl)c(NC(C)=O)cc1OC`, the Potency entry in assay [1], in assay [2], in assay [3] and in assay [4] was “inactive” each time.

As to `CC(C)(C)C(=O)CC(=O)C(C)(C)C`, the Potency entry in assay [1], in assay [2], in assay [5] and in assay [3] was “inactive” in each case.

As to `CC/C=C\CCOC(=O)c1ccccc1`, the Potency entry in assay [1] and in assay [2] was “inactive” throughout.

On to `COc1cc(S(N)(=O)=O)cc(C(=O)O)c1OC`, for which the Potency result in assay [1], in assay [2], in assay [5], in assay [3] and in assay [4] was “inactive” each time.

Turning to `CCCCCCC(=O)c1ccccc1`, the Potency result in assay [1], in assay [2], in assay [3] and in assay [4] was “inactive” each time. Also, the Potency in assay [5] was 50.2 µM (active).

`CC(=O)c1c(C)cc(C(C)(C)C)cc1C`: the Potency result in assay [1], in assay [2], in assay [3] and in assay [4] was “inactive” in each case.

For the compound `COc1ccc(Cl)cc1C`, the Potency result in assay [1], in assay [3] and in assay [4] was “inactive” each time. Further, the Potency in assay [2] was 84.7 µM (active).

On to `Cc1ccc(O)c([N+](=O)[O-])c1`, for which the Potency in assay [1] was 71.8 µM (active). The Potency result in assay [2], in assay [3] and in assay [4] was “inactive” throughout.

Consider `COCc1nnc(-c2ccc[n+]([O-])c2)n1-c1c(Cl)c(Cl)cc2[nH]c(=O)c(=O)[nH]c12`, for which the Potency result in assay [1], in assay [2] and in assay [3] was “inactive” each time.

Regarding `CCOC(=O)c1ccc(N(C)C)cc1`, the Potency entry in assay [1], in assay [3] and in assay [4] was “inactive” each time. For the same compound, the Potency in assay [2] is 31.7 µM (active).

Turning to `O=C(O)/C=C(\CC(=O)O)C(=O)O`, the Potency entry in assay [1], in assay [2], in assay [3] and in assay [4] was “inactive” each time.

Take `CO/N=C(\C(=O)O)c1csc(NC(=O)CCl)n1`: the Potency entry in assay [1], in assay [2], in assay [5] and in assay [3] was “inactive” each time.

For the compound `O=C1Nc2ccccc2C1=O`, the Potency entry in assay [1], in assay [2], in assay [3] and in assay [4] was “inactive” throughout.
